About 83,000 compounds went through this panel and 20% of them were active in at least one assay; those are over-represented in the sample as a whole.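 Compound tested at a single concentration for 48 hours in 96-well plates; a percent growth value below 10 was scored as active.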 A number with no mark means an inactive call. Activity calls are given as the source filed them.

Test systems include T-47D breast; MDA-MB-435 melanoma; SW-620 colon; MCF7 breast; HCT-116 colon; HCC-2998 colon; KM12 colon; BT-549 breast.
Common to all, as to test: NCI-60 one-dose screen, 48 h (100 = growth as untreated, 0 = no growth, -100 = all killed)
Conditions in all cases: 10 µM unless noted

On to `Oc1cccc2oc(=S)[nH]c12`, for which the growth in the assay on T-47D breast was 104%; in the assay on MDA-MB-435 melanoma, 115%; in the assay on SW-620 colon, 108%; with MCF7 breast, 101%; with HCT-116 colon, 107%; with HCC-2998 colon, 100%. The growth with KM12 colon was 115%.
On to `O=C(/C=C\c1ccc2c(c1)OCO2)/C=C/c1ccc2c(c1)OCO2`, for which the growth is 75.6% with T-47D breast; 67.2% in the assay on BT-549 breast; 17% in the assay with MDA-MB-435 melanoma; 13.2% with MCF7 breast; -12.5% (active) with HCT-116 colon; 8.55% (active) with KM12 colon.
Consider `N#CC1=C(N)Oc2ccc3ccccc3c2C1c1ccccc1` (stereo not given), for which the growth in the assay on BT-549 breast was 19.8%; with MDA-MB-435 melanoma, -21.6% (active); with SW-620 colon it was 28%; with MCF7 breast, 14.8%; with HCT-116 colon, 19.4%; in the assay on HCC-2998 colon, 69.3%.
Take `Fc1ccc(Nc2ccc3c(OCCCN4CCOCC4)cccc3n2)cc1F`: the growth is 86.1% in the assay with BT-549 breast; 78.7% with MDA-MB-435 melanoma; 47.6% with SW-620 colon; 61.3% in the assay on MCF7 breast; 78.5% in the assay on HCT-116 colon; 66.3% in the assay with HCC-2998 colon. In addition, in the assay on KM12 colon, the growth is 16.1%.
`O=c1c(CNc2ccc(S(=O)(=O)Nc3ncccn3)cc2)coc2ccccc12`: the growth in the assay with BT-549 breast is 93.6%; with MDA-MB-435 melanoma, 119%; in the assay on SW-620 colon it was 98.4%; with MCF7 breast it was 86.1%; with HCT-116 colon, 91.3%; in the assay on HCC-2998 colon, 101%. For the same compound, the growth with KM12 colon is 115%.
For the compound `CN(C)c1ccc(N=C2C=CC(=O)C=C2)cc1`, the growth in the assay with BT-549 breast is 31.3%; in the assay on MDA-MB-435 melanoma, 74.5%; with SW-620 colon, 96.3%; in the assay on MCF7 breast, 72.3%; with HCT-116 colon, 74.3%; in the assay with HCC-2998 colon it was 94.3%. Besides, the growth with KM12 colon was 97.1%.
Turning to `Cn1cc(-c2csc(-c3cn(CCN)c4ccc(F)cc34)n2)c2cccnc21`, the growth was 89.1% with BT-549 breast; 53.5% in the assay on MDA-MB-435 melanoma; 52.6% with SW-620 colon; 36.2% in the assay with MCF7 breast; 77.1% in the assay with HCT-116 colon; 91.1% with HCC-2998 colon. In the assay on KM12 colon, the growth is 47.7%.
On to `COc1ccc(-c2cc(/C=C/C(=O)c3ccc(N)cc3)[nH]n2)cc1`, for which the growth in the assay with BT-549 breast is 9.81% (active); with MDA-MB-435 melanoma, 14.7%; with SW-620 colon, -38.1% (active); in the assay with MCF7 breast it was 18.4%; in the assay on HCT-116 colon, 8.45% (active); in the assay with HCC-2998 colon, 35.4%. In the assay on KM12 colon, the growth is 3.29% (active).
As for `COc1ccc(/C=C/C(=O)NCCO)cc1`, the growth is 102% with BT-549 breast; 104% in the assay on MDA-MB-435 melanoma; 99.3% in the assay on SW-620 colon; 94.8% with MCF7 breast; 101% with HCT-116 colon; 103% in the assay on HCC-2998 colon. For the same compound, the growth in the assay with KM12 colon is 103%.
On to `COc1cc2c(cc1OC)C(=O)/C(=C/c1cc(-c3ccc4c(c3)OCO4)n[nH]1)C2`, for which the growth in the assay with BT-549 breast was -47.8% (active); in the assay on MDA-MB-435 melanoma it was 17.3%; in the assay on SW-620 colon, -84.9% (active); in the assay on HCC-2998 colon it was 89.3%.
Take `N#Cc1c(-c2ccc(O)cc2)c2c(N)nn(-c3ccccc3)c2[nH]c1=O`: the growth in the assay on BT-549 breast was 111%; in the assay with MDA-MB-435 melanoma, 108%; in the assay on SW-620 colon, 102%; in the assay with MCF7 breast it was 101%; with HCT-116 colon, 108%; in the assay with HCC-2998 colon it was 110%. Moreover, the growth with KM12 colon was 102%.
For `C/C(=C(/c1ccccc1)c1ccc(N2C(=O)c3cccc4c(NCc5ccccc5)ccc(c34)C2=O)cc1)c1ccccc1`, the growth was 100% with BT-549 breast; 102% in the assay with MDA-MB-435 melanoma; 95.2% in the assay on SW-620 colon; 89.9% with MCF7 breast; 87.1% in the assay on HCT-116 colon; 109% in the assay with HCC-2998 colon. For the same compound, the growth in the assay on KM12 colon is 91.5%.
For `Cc1cc(Cl)nc(N(CCNc2ccnc3cc(Cl)ccc23)Cc2ccco2)n1`, the growth was 54.7% in the assay on BT-549 breast; 41.9% in the assay on MDA-MB-435 melanoma; 28% in the assay with SW-620 colon; 22.7% in the assay on MCF7 breast; 13.6% in the assay with HCT-116 colon; 91.1% in the assay on HCC-2998 colon. The growth in the assay with KM12 colon is 59.5%.
Take `CCN1CCN(C(=O)[C@]23CC[C@@H](C)[C@H](C)[C@H]2C2=CC[C@@H]4[C@@]5(C)C/C(=C/c6cccc(OC)c6OC)C(=O)C(C)(C)[C@@H]5CC[C@@]4(C)[C@]2(C)CC3)CC1`: the growth is 55% with BT-549 breast; 43.4% with MDA-MB-435 melanoma; 33.3% in the assay with SW-620 colon; 12.2% in the assay with MCF7 breast; 17.9% in the assay with HCT-116 colon; 32.7% in the assay with KM12 colon.
`N#C/C(=C\c1ccc(-c2ccc(Br)cc2)o1)c1nc(-c2cccs2)cs1`: the growth was 96.8% in the assay on BT-549 breast; 101% in the assay on MDA-MB-435 melanoma; 99.8% in the assay with SW-620 colon; 28.9% in the assay with MCF7 breast; 91% in the assay with HCT-116 colon; 91.8% in the assay with HCC-2998 colon. Also, the growth in the assay with KM12 colon is 95.9%.
In the case of `N=c1c(S(=O)(=O)c2ccccc2)cc2c(=O)n3ccccc3nc2n1C1CCCC1`, the growth with BT-549 breast was 89.3%; in the assay on MDA-MB-435 melanoma it was 108%; in the assay on SW-620 colon, 99.3%; with MCF7 breast, 93.8%; in the assay with HCT-116 colon, 91.5%; in the assay on HCC-2998 colon, 103%. Further, in the assay with KM12 colon, the growth is 98.5%.
On to `Cc1ccnc2c(OCc3ccccc3)cccc12`, for which the growth with BT-549 breast was 101%; in the assay on MDA-MB-435 melanoma, 90.2%; in the assay on SW-620 colon, 92%; in the assay with MCF7 breast, 38.3%; with HCT-116 colon, 92.4%; with HCC-2998 colon, 86.6%. Besides, in the assay with KM12 colon, the growth was 82.8%.
Regarding `CC(=O)OC(C)COc1ccc(-c2ccccc2)cc1` (stereo not given), the growth is 98.6% with BT-549 breast; 98.6% in the assay with MDA-MB-435 melanoma; 100% with SW-620 colon; 81.2% in the assay with HCT-116 colon; 104% with HCC-2998 colon; 98.8% in the assay on KM12 colon.
For the compound `CCCCCCCCNc1cccc2c1C(=O)c1ccccc1C2=O`, the growth in the assay with BT-549 breast was 101%; in the assay on MDA-MB-435 melanoma, 105%; in the assay on SW-620 colon it was 93.5%; in the assay on MCF7 breast, 102%; in the assay on HCT-116 colon, 103%; in the assay on HCC-2998 colon, 107%. For the same compound, in the assay with KM12 colon, the growth is 103%.
As to `Cc1cc(N2CCCCC2)nc(N(CCCNc2ccnc3cc(Cl)ccc23)Cc2ccco2)n1`, the growth in the assay with BT-549 breast was 27.3%; in the assay on MDA-MB-435 melanoma, -9.54% (active); in the assay on SW-620 colon, 9.49% (active); in the assay on MCF7 breast, 11.7%; with HCT-116 colon it was 0.453% (active); with HCC-2998 colon it was 54.7%. In addition, the growth with KM12 colon is 28.9%.
`Nc1c(C(=O)Nc2cccc3ccccc23)sc2nc3c(cc12)CCCC3`: the growth in the assay with BT-549 breast is 64.6%; with MDA-MB-435 melanoma it was -63.1% (active); in the assay with SW-620 colon, 31%; in the assay with MCF7 breast, 20.6%; in the assay on HCT-116 colon, 20.7%; with HCC-2998 colon it was 26.7%. Further, the growth in the assay on KM12 colon is 26.7%.
